PLCg1 inh: PLC-gamma1 enzyme inhibitors, primary screen, biochemical, fluorescence, purified enzyme; fluorogenic substrate; inhibition, % at 12.2 µM; 1-phosphatidylinositol 4,5-bisphosphate phosphodiesterase gamma-1 (Homo sapiens), P19174; hit rate 0.84% among 370,000; in the data active means inhibition above about 9.5%
MBD2 inh: inhibitors of MBD2 binding to methylated DNA, primary screen, biochemical, TR-FRET, DNA-binding domain, human. MBD2 binding to methylated oligonucleotide. Methyl-CpG-binding domain protein 2 (Homo sapiens), Q9UBB5. inhibition, % at 4.4 µM. hit rate 0.31% among 370,000; in the data active means inhibition above about 13%
PLC-beta3 inh: human PLC-beta3 inhibitors, primary screen, biochemical, fluorescence. Purified PLC-beta3, fluorogenic substrate. inhibition, % at 12.2 µM. hit rate 0.18% among 370,000; in the data active means inhibition above about 11%;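 further: 0% = median of compound wells on plate and 100% = full blocker control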
UHRF1 binding: UHRF1 methylated DNA binding inhibitors, primary screen, counter-screen for MBD2 inhibitor project, biochemical, TR-FRET, human UHRF1, single concentration | E3 ubiquitin-protein ligase UHRF1 (Homo sapiens), Q96T88 | inhibition, % at 4.4 µM | hit rate 0.75% among 370,000 | UHRF1 binding to methylated oligo; in the data active means inhibition above about 21%;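 further: UHRF1 SRA domain binding a hemimethylated CpG hairpin DNA probe; 0% = median of test compound wells and 100% = reference inhibitor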
Target sequence (Q96T88 whole entry, looked up, the tested form may be a part): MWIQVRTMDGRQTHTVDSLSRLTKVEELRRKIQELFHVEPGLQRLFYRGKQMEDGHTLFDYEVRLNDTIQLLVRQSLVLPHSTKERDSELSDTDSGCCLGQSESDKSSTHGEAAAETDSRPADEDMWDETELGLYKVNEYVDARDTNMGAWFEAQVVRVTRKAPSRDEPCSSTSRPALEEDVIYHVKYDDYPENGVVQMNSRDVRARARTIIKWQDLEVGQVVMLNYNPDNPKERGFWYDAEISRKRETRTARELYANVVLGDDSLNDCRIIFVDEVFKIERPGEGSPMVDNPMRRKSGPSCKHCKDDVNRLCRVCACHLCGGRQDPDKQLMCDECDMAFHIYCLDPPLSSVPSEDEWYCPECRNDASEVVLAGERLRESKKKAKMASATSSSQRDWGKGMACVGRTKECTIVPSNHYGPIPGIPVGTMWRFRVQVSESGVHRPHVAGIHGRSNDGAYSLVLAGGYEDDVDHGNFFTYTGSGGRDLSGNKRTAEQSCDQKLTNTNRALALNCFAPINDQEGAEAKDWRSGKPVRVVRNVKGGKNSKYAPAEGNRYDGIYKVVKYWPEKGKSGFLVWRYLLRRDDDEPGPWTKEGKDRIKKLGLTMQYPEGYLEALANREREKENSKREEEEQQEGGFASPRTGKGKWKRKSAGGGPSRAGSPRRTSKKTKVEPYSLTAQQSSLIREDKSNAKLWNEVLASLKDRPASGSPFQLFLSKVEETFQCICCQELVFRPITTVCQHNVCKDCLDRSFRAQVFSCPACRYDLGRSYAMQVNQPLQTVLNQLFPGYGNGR
LEDGF integ inh: blockers of LEDGF/p75-dependent integrase strand transfer – biochemical, TR-FRET, high throughput, primary screen | TR-FRET IN-LEDGF/p75 DNA integration, Eu/Cy5 | inhibition, % at 3.7 µM | hit rate 0.64% among 370,000;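 active means inhibition above the screen-wide mean plus 3 SD, cut at about 13% in these data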;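 further: signal is the Cy5 over europium emission ratio at 671 and 618 nm; 0% = plate median of compound wells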
IN multimer act: HIV-1 IN multimer formation enhancers, counter-screen for LEDGF/p75 integration inhibitor project, biochemical, TR-FRET; TR-FRET HIV-1 integrase multimerization; hit rate 17% among 2,000; activation, % at 7.7 µM; AID 1053131, 2014; shares compounds with LEDGF integ inh; in the data active means activation above about 8.9%
TRFRET interf: TR-FRET optical interference artefacts, confirmation, artefact control for LEDGF/p75-dependent integration inhibitor project, biochemical, HIV-1 IN multimerization | shares compounds with LEDGF integ inh | inhibition, % at 7.7 µM | TR-FRET optical interference counterscreen | 2,000 tested, under 10 active | AID 1053135, 2014;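 active means inhibition above the mean over all tested compounds plus 3 SD, which no compound reached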;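 further: 0% = integrase with antibodies and DMSO and 100% = antibodies without integrase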
IN-LEDGF confirm: inhibitors of HIV-1 IN-LEDGF/p75 DNA integration, confirmation, biochemical, TR-FRET; TR-FRET LEDGF/p75-dependent HIV-1 integration; AID 1053136, 2014; shares compounds with LEDGF integ inh; inhibition, % at 3.7 µM; hit rate 36% among 2,000; in the data active means inhibition above about 14%
* = called active by the depositor; i = inactive; nt = not tested or not shown. This is a sample that favours compounds with a hit; in the whole collection about 2.4% have one here.

SMILES	PLCg1 inh	MBD2 inh	PLC-beta3 inh	UHRF1 binding	LEDGF integ inh	IN multimer act	TRFRET interf	IN-LEDGF confirm
CC(C)c1cc(C(C)C)c(S(=O)(=O)N2CCC(C(=O)NCc3cccs3)CC2)c(C(C)C)c1	2	3	3	0	-1	nt	nt	nt
CCCn1cc(S(=O)(=O)CC(=O)N2CCc3ccccc32)c2ccccc21	0	0	-4	5	7	nt	nt	nt
COP(=O)(OC)c1ccc(NCc2cc(O)ccc2O)cc1	-6	-2	-3	2	20*	64*	-225	24*
CC(=O)Nc1ccc(S(=O)(=O)Nc2cccc(-n3cnnn3)c2)cc1	-2	-1	-3	-1	1	nt	nt	nt
Cc1ccc(-c2cc(-c3nnc(SCC(=O)Nc4nccs4)n3N)[nH]n2)cc1	-1	1	0	2	1	nt	nt	nt
CCC[C@@H](/C=C/C(=O)OC(C)(C)C)Sc1ccc(C(C)(C)C)cc1	-1	-3	-3	3	0	nt	nt	nt
Cc1cc2c(c(=O)n1Cc1ccccn1)C(C(C)C)C(C#N)=C(N)O2 (stereo not drawn)	0	3	1	12	17*	0	1	-7
CCCCCOc1ccc(/C=N/NC(=O)CSc2nnc(-c3ccc(OC)cc3)n2-c2ccc(C)cc2)cc1	2	-2	2	-2	-1	nt	nt	nt
COC(=O)CSc1nnc(-c2ccc(NS(=O)(=O)c3ccc(C(C)(C)C)cc3)cc2)o1	-1	-1	-6	1	2	nt	nt	nt
N#Cc1ccc(NC(=O)OC2CCC23CCC(c2ccccc2)CC3)cc1 (stereo not drawn)	-1	-2	-4	1	-2	nt	nt	nt
Cc1ccc(-c2csc(NCCn3c(-c4ccncc4)nc4cc(C(F)(F)F)ccc43)n2)cc1	0	0	-1	3	-3	nt	nt	nt
C=CC[C@H]1c2ccccc2[C@H]2N3N=Cc4ccccc4[C@H]3[C@H](CCCC)C(=O)N2N1C(=O)c1ccccc1	-3	2	2	-2	-1	nt	nt	nt
COc1ccc(NC(=O)OCCN2CCCC23CCC(c2ccccc2)CC3)cc1 (stereo not drawn)	3	1	4	-1	1	nt	nt	nt
CN(Cc1ccccc1)C(=O)OCc1cn(Cc2ccccc2)nn1	1	-3	2	-1	5	nt	nt	nt
Cc1cc(C)c2c(N)c(S(=O)c3ccc(C(C)(C)C)cc3)sc2n1 (stereo not drawn)	-8	-1	-15	1	36*	1	-4	-4
COc1ccc(Nc2ncc(C(=O)N3CCN(c4ccc(F)cc4)CC3)c3ccccc23)cc1	-47	-2	-63	2	14*	-1	3	-5
Oc1ccc(C=Nc2ccc(N3CCOCC3)cc2)c(O)c1	-23	-3	-29	-3	19*	19*	-97	23*
Cc1cc(-c2csc(NC(=O)c3ccc(=O)[nH]c3)n2)c(C)n1Cc1ccccc1	-47	7	-80	1	17*	6	-29	26*
Oc1ccc(/C=N/Nc2ccc(Cl)nn2)c(O)c1O	4	6	-7	21*	70*	31*	-111	62*
O=C(NCc1cccnc1)c1ccccc1-c1ccccc1	-4	5	-1	3	-2	nt	nt	nt
COc1ccc(C2C(C(=O)Nc3ccc(F)cc3F)CCC(=O)N2c2ccc(OC)cc2)cc1 (stereo not drawn)	-2	1	4	0	2	nt	nt	nt
CS(=O)(=O)N[C@@H]1C[C@@H]2O[C@@H](CO)CC[C@@H]2O[C@@H]1CCc1ccc(-c2ccccc2F)cc1	2	-2	-2	4	-3	nt	nt	nt
C=CCN(C)CC#Cc1ccccc1C	-2	-1	-2	2	-1	nt	nt	nt
S=c1[nH]nc(-c2ccncc2)n1/N=C/C=C/c1ccco1	1	0	0	14	18*	5	-26	33*
CC(C)CCNC(=O)C1CCN(c2cncnc2)CC1	-7	-5	-9	0	-3	nt	nt	nt
SMILES	PLCg1 inh	MBD2 inh	PLC-beta3 inh	UHRF1 binding	LEDGF integ inh	IN multimer act	TRFRET interf	IN-LEDGF confirm
CCCCc1ccc2nc(NC(=O)c3cccs3)sc2c1	-68	-9	-105	-2	-1	nt	nt	nt
O=C(N/N=C/C=C/c1ccco1)C(O)c1ccccc1 (stereo not drawn)	-23	3	-29	13	26*	7	-26	26*
N#Cc1cc(F)cc(OCCCN2CCC(C(O)(c3ccccc3)c3ccccc3)CC2)c1	3	-6	1	1	0	nt	nt	nt
COc1cc(-c2cccs2)cc(=O)c2c(C)oc(C)c12	-41	5	-53	3	17*	1	-4	6
COc1ccccc1OCCSc1nnnn1-c1ccc(C)cc1	1	-5	2	-2	37*	-3	14	10
CC(=O)NC(c1ccco1)c1cc(Cl)c2ccc(Cl)nc2c1O (stereo not drawn)	-94	-4	-159	-6	44*	1	-6	6
Cc1c[nH]c2cccc(-c3ccc4c(c3)OCO4)c12	-7	-5	-8	-2	0	nt	nt	nt
O=C(c1ccc2c(c1)OCO2)N1CCC(Oc2cccnc2)CC1	0	1	-4	1	-4	nt	nt	nt
C[C@H]1COc2cc(Br)ccc2S(=O)(=O)N1Cc1cn(Cc2ccco2)nn1	-1	-3	0	-1	-1	nt	nt	nt
COc1cccc(=O)c2c(C)n(C)c(C)c12	-18	1	-15	22*	36*	6	-21	0
N#Cc1cc2ccc(N3CCOCC3)cc2cc1C#N	i	-7	i	-1	31*	4	-15	4
O=C(CSc1nnc(-c2ccc(Cl)cc2)n1-c1ccccc1)Nc1ccc2c(c1)OCCO2	-1	-3	-3	-4	3	nt	nt	nt
